Inconclusive results are not listed. The source made the active and inactive calls. Calls follow the shape of the dose curve; as a rule, active = well fitted curve in the direction sought with a large enough effect; inconclusive = small, poorly fitted or top-dose-only effect, or another doubt; inactive = no such curve, though single readings can be large; an effect the other way counts as inactive or inconclusive.
Experiments:
[1] = qHTS to identify inhibitors of the type 1 interferon - major histocompatibility complex class I in skeletal muscle: primary screen against the NCATS LOPAC collection (AID 1347405);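 also: lytic HiBiT luminescence reporting HLA-B protein level; % is scaled to controls: 0 for no effect and ±100 for the full control effect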
Summary of the method: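 Immortalized human C25cl48 myoblasts with HiBiT knocked into endogenous HLA-B*08:01 were stimulated with 4.0 ng/ml IFN-beta and given compounds in a 7-point, 1:4.3 titration from 46 uM final; after 24 hrs, lytic HiBiT luminescence was read.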

[2] = qHTS for inhibitors of adenylyl cyclases using a fission yeast platform: a pilot screen against the NCATS LOPAC library (AID 1347410);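 also: plate controls were DMSO vehicle for no effect and DPI positive control for full effect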
Summary of the method: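 S. pombe CHP2027 (AC9-GNAS-PDE4D2) carrying PKA-repressed fbp1-GFP, incubated 18 h at 30C in EMM with LOPAC compounds at up to 57 uM. GFP gain-of-signal read by laser scanning cytometry; DMSO negative control.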

[3] = Validation qHTS assay for inhibitors of Activation Induced Cytidine Deaminase (AID): UDG Counterscreen signal (AID 1347427); also: 0% is about no effect
Summary of the method: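 Counterscreen read of UDG activity (2 U/mL, 4/3x) in the FRET deamination format with AID (1 uM, 4/3x), DJC20/DJC23 substrates (250 nM, 4x), 4 h at room temperature. NaOH stop, fluorescence at 560 ex/665 em.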

[4] = target: Single-stranded DNA cytosine deaminase (Homo sapiens) (UniProt Q9GZX7); assay: Validation qHTS assay for inhibitors of Activation Induced Cytidine Deaminase (AID): AID signal (AID 1347429); also: % is scaled to controls: 0 for no effect and ±100 for the full control effect
Summary of the method: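 AID and UDG were combined and compounds added at final up to 114 uM, then DJC20/DJC23 FRET substrate was added for 4 hr at room temperature. NaOH was then added for 30 min before fluorescence was read at 540/590 nm.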

[5] = qHTS to identify inhibitors of the type 1 interferon - major histocompatibility complex class I in skeletal muscle: primary screen against the NCATS Pharmaceutical Collection (AID 1347407);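 also: luminescence of HiBiT knocked into endogenous HLA-B as interferon-induced MHC class I level; % is scaled to controls: 0 for no effect and ±100 for the full control effect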
Summary of the method: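 Immortalized human myoblasts (C25cl48) with HiBiT knocked into endogenous HLA-B*08:01 were stimulated with 4.0 ng/ml IFN-beta and treated with compounds ([…] top 46 uM) for 24 hrs at 37 C. HiBiT lytic luminescence read.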

[6] = target: Protein phosphatase 1D (Homo sapiens) (UniProt O15297); assay: RapidFire Mass Spectrometry qHTS Assay for Modulators of WT P53-Induced Phosphatase 1 (WIP1) (AID 1347424);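 also: amount of dephosphorylated VEPPL-S-QETFS peptide product formed by WIP1; series mostly up to about 63 µM; plate controls were DMSO wells for no effect and GSK830371 inhibitor control at 10 µM for full effect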
Summary of the method: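 WIP1 (10 nM final) was preincubated 1 h at room temperature with compounds in Tris-HCl pH 7.5, 30 mM MgCl2, TCEP, EGTA, BSA; 2 uM VEPPL-pS-QETFS phosphopeptide was added for 5 min, quenched with formic acid, and dephosphorylated product quantified by RapidFire MS.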

[7] = target: Protein phosphatase 1D (Homo sapiens) (UniProt O15297); assay: Rhodamine-PBP qHTS Assay for Modulators of WT P53-Induced Phosphatase 1 (WIP1) (AID 1347425); also: % of control where 0% means no effect
Summary of the method: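 5 nM WIP1 + 10 uM Rh-PBP, 50 mM Tris pH 7.5, 30 mM MgCl2, 1 mM TCEP, 0.1 mM EGTA, BSA; cpds pinned, 1 hr RT; + 10 uM phosphopeptide; fluorescence 1-min reads x 11 min; delta = f1 - f0.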

Chain of Protein phosphatase 1D (Homo sapiens) (O15297 whole entry, looked up): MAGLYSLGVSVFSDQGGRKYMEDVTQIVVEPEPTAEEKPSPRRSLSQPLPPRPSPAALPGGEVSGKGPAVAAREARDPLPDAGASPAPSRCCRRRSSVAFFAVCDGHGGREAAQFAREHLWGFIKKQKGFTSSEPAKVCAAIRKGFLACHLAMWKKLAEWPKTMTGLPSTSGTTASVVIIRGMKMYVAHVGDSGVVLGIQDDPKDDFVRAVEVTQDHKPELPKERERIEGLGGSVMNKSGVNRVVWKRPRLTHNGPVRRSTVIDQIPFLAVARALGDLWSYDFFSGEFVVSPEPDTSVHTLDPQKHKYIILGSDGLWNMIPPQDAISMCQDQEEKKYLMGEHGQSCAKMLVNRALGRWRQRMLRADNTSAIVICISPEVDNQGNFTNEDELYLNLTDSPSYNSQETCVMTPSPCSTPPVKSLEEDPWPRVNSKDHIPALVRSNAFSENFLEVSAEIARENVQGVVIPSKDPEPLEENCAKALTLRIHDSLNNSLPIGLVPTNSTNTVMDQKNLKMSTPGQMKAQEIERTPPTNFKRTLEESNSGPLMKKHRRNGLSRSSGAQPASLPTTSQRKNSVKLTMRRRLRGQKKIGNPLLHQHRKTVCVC
Chain of Single-stranded DNA cytosine deaminase (Homo sapiens) (Q9GZX7 whole entry, looked up): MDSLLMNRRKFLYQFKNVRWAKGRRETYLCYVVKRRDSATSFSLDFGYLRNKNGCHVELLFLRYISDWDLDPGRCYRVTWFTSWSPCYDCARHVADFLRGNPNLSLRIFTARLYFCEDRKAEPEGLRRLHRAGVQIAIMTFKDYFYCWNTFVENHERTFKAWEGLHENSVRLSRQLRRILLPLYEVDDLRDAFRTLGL

CNCCc1c[nH]c2ccc(O)cc12
inactive: Potency [1] | outcome [2] | outcome [3] | outcome [4]

Cc1cc(O)ccc1Cl
inactive: outcome [5] | Potency [6] | outcome [7]

O=C(O)[C@@H]1CCN1
inactive: Potency [1] | outcome [2] | outcome [3] | outcome [4]

COC(=O)c1cncn1C(C)c1ccccc1 (stereo not drawn)
inactive: outcome [5] | Potency [6] | outcome [7]

NC1CC1c1ccccc1 (stereo not drawn)
inactive: Potency [1] | outcome [2] | outcome [3] | outcome [4]

CC1=C(C(=O)O)N2C(=O)[C@@H](N)[C@H]2SC1
inactive: activity change, negative = inhibition [5] -3.5% [at 19 µM] | activity change, negative = inhibition [6] 5.52% [at 26.6 µM] | activity change, negative = inhibition [7] 6.57% [at 23.8 µM]

O=[N+]([O-])/N=C1\NCCN1Cc1ccc(Cl)nc1
inactive: outcome [5] | Potency [6] | outcome [7]

Cn1cnc(CCN)c1
inactive: Potency [1] | outcome [2] | outcome [3] | outcome [4]

CC(C)NCC(O)c1ccc([N+](=O)[O-])cc1 (stereo not drawn)
inactive: outcome [5] | Potency [6] | outcome [7]

O=C(O)COc1nc(Cl)c(Cl)cc1Cl
inactive: outcome [5] | Potency [6] | outcome [7]

CC(O)CN1CCN(CC(=O)[O-])CCN(CC(=O)[O-])CCN(CC(=O)[O-])CC1.[Gd+3] (stereo not drawn)
inactive: outcome [5] | Potency [6] | outcome [7]

O=C(O)CC[N+](=O)[O-]
inactive: Potency [1] | outcome [2] | outcome [3] | outcome [4]

CC(C)(C)NC[C@H](O)c1ccc(O)cc1Cl
inactive: outcome [5] | Potency [6] | outcome [7]

O=C(Cc1ccc(Cl)c(Cl)c1)N1CCCCC1CN1CCCC1 (stereo not drawn)
inactive: Potency [1] | outcome [2] | outcome [3] | outcome [4]

c1ccc(C2(c3ccccc3)CC2C2=NCCN2)cc1 (stereo not drawn)
inactive: Potency [1] | outcome [3] | outcome [4]

CCOCCOC(C)=O
inactive: outcome [5] | Potency [6] | outcome [7]

Oc1ccc2c3c1O[C@H]1[C@@H](O)C=C[C@H]4[C@@H](C2)NCC[C@@]341
inactive: outcome [5] | Potency [6] | outcome [7]

NC(N)=NOCCC(N)C(=O)O (stereo not drawn)
inactive: Potency [1] | outcome [2] | outcome [3] | outcome [4]

CCCCC(CC)COC(=O)c1ccccc1C(=O)OCC(CC)CCCC (stereo not drawn)
inactive: outcome [5] | Potency [6] | outcome [7]

C/C=C(/C)C(=O)O[C@H]1C(C)=C2[C@H]([C@@H]1OC(=O)CCCCCCC)[C@@](C)(OC(C)=O)C[C@H](OC(=O)CCC)[C@@]1(O)[C@H]2OC(=O)[C@@]1(C)O
inactive: outcome [3] | outcome [4]

Cc1c(C(=O)c2cccc3ccccc23)c2cccc3c2n1[C@H](CN1CCOCC1)CO3
inactive: outcome [3] | outcome [4]

— PubChem BioAssay (NCATS)
